The record followed here is PubChem BioAssay (EPA / NIEHS).

Structures are written as SMILES. Inconclusive results are not listed. Active and inactive are the calls of the source. How the source made its calls: active means hit-call score of the fitted dose curve at least 0.9, where 1 is the maximum; inconclusive means response in the unintended direction; inactive means score below 0.9.

Bile acid receptor (Homo sapiens), sequence (Q96RI1 whole entry, looked up, the tested form may be a part): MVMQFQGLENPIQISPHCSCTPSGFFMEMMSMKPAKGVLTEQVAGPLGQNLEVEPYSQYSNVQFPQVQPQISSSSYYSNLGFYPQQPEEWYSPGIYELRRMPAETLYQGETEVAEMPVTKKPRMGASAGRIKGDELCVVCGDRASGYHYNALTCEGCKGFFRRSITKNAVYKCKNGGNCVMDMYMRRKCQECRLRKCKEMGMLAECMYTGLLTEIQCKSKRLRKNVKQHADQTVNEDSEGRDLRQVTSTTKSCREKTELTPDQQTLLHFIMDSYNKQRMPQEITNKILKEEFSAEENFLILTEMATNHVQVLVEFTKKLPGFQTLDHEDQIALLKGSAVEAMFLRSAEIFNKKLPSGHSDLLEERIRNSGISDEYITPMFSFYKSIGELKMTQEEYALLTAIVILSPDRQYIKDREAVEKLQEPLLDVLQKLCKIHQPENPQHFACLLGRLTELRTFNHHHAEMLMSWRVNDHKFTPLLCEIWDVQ

In this assay the target is Bile acid receptor (Homo sapiens) (UniProt Q96RI1). Kind of assay: OT_FXR_FXRSRC1_0480: Odyssey Thera (OT) 8-hour HEK293T Protein-Complementation Assay for Farnesoid X receptor/SRC-1 Co-activator (AID 2283383). As to the method:
OT_FXR_FXRSRC1_0480 is a cell-based assay that uses HEK293T, a human kidney cell line, with measurements taken at 8 hours after chemical dosing in a 384-well plate.OT_FXR_FXRSRC1_0480 is one of one assay component(s) measured or calculated from the OT_FXR_FXRSRC1_0480 assay. It is designed to make measurements of protein fragment complementation, a form of binding reporter, as detected with fluorescence intensity signals by Protein-fragment Complementation technology.Data from the assay component OT_FXR_FXRSRC1_0480 was analyzed into 1 assay endpoint. This assay endpoint, OT_FXR_FXRSRC1_0480, was analyzed in the positive analysis fitting direction relative to DMSO as the negative control and baseline of activity. Using a type of binding reporter, measures of receptor for gain-of-signal activity can be used to understand the binding at the pathway-level as they relate to the gene NR1H4. Furthermore, this assay endpoint can be referred to as a primary readout, because the performed assay has only produced 1 assay endpoint. To generalize the intended target to other relatable targets, this assay endpoint is annotated to the nuclear receptor intended target family, where the subfamily is non-steroidal.
Protein-fragment complementation assay, or PCA, is a method for the identification and quantification of protein-protein interactions. In the PCA, the proteins of interest ("bait" and "prey") are each covalently linked to fragments of a third protein (e.g. DHFR, which acts as a "reporter"). Interaction between the bait and the prey proteins brings the fragments of the reporter protein in close proximity to allow them to form a functional reporter protein whose activity can be measured.
In the case of `O=Nc1ccc(Nc2ccccc2)cc1`, the call was inactive.

Regarding `CCN(CC)c1ccc2c(-c3ccccc3C(=O)O)c3ccc(=[N+](CC)CC)cc-3oc2c1`, the AC50 is 35.2 µM (active).

`OCCN1CCNCC1`: the compound was classed as inactive.

On to `CC(=O)C=CC1=C(C)CCCC1(C)C`, for which the compound was classed as inactive.

For the compound `CCCC/C=C\CCCCCCCCCC=O`, the compound was called inactive.

As to `CC(C)=CCCC(C)CC=O` (stereo unspecified), the compound was called inactive.

On to `BrC1CCC(Br)C(Br)CCC(Br)C(Br)CCC1Br` (stereo unspecified), for which the concentration at half-maximal activity (AC50) is 18.2 µM (active).

As to `C=CC(C)(O)CCC=C(C)CCC=C(C)C` (stereo unspecified), the AC50 is 59.4 µM (active).

Turning to `CC(C)(C#N)c1cc(Cn2cncn2)cc(C(C)(C)C#N)c1`, the call was inactive.

As to `O=C1NC(=O)c2ccccc21`, the compound was classed as inactive.

With `CCC(=O)/C=C/C1C(C)=CCCC1(C)C` (stereo unspecified), the AC50 was 50 µM (active).

`NCCCN1CCOCC1`: the outcome was inactive.

Turning to `COc1cc(C(C)(C)C)c(O)c(C(C)(C)C)c1`, the half-maximal activity concentration (AC50) was 67 µM (active).

With `CCCCCCCCCCCCCC(=O)O`, the compound was classed as inactive.

For `COc1c(Cl)c(Cl)c(Cl)c(Cl)c1Cl`, the compound was called inactive.

For the compound `c1ccc(CCCc2ccccn2)cc1`, the concentration at half-maximal activity (AC50) is 50 µM (active).
